# MEP2-GFP yeast = modulators of TOR pathway MEP2-GFP in S. cerevisiae; AID 2016; S. cerevisiae MEP2-GFP strain, flow cytometry GFP, 3 h; 100% = DMSO control level; GFP response vs DMSO, % at 10 µM; 0.51% of 330,000 active;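 active = GFP response versus DMSO above a set limit, roughly screen mean plus 3 SD, cut at about 180% in these data; inconclusive = fewer than 70 cells counted for a yeast strain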;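 note: median GFP fluorescence of the barcode-gated MEP2-GFP cells per well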
# LAP4-GFP MLPCN = yeast TOR pathway LAP4-GFP modulation; GFP response vs DMSO, % at 10 µM; S. cerevisiae LAP4-GFP multiplex, flow cytometry GFP, 3 h; median GFP as percent of DMSO wells; AID 2023; 0.34% of 320,000 active;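 active = GFP response vs DMSO above a set limit, about the screen mean plus 3 SD, cut at about 150% in these data; inconclusive = under 70 cell events counted for the yeast strain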
# RPL19A-GFP yeast = yeast TOR pathway RPL19A-GFP modulation; AID 2025; S. cerevisiae RPL19A-GFP strain, flow cytometry, 3 h; active compounds read low; 0.3% of 330,000 active; percent response vs DMSO, % at 10 µM;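 active = percent response vs DMSO below 50%; inconclusive = fewer than 70 events counted for the yeast strain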;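 note: median channel GFP fluorescence of the barcoded RPL19A-GFP strain; lower means less RPL19A-GFP as with rapamycin TOR inhibition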
# GASC-1 inh = inhibitors of human GASC-1 (JMJD2C) demethylase. Q9H3R0. GST-JMJD2C(1-420) H3K9me3 demethylation, DELFIA europium. inhibition, % at 2.35 µM. 0.069% of 330,000 active. AID 2099;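 active = more than half of a compound's replicate wells show inhibition beyond 50%, single wells judged on their own value; inconclusive = some, but no more than half, of replicates pass 50% inhibition; inactive = no replicate passes 50% inhibition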;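 note: signal counts dimethyl H3K9 product captured on neutravidin plate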
# Target sequence (Q9H3R0 1-420 limits assumed): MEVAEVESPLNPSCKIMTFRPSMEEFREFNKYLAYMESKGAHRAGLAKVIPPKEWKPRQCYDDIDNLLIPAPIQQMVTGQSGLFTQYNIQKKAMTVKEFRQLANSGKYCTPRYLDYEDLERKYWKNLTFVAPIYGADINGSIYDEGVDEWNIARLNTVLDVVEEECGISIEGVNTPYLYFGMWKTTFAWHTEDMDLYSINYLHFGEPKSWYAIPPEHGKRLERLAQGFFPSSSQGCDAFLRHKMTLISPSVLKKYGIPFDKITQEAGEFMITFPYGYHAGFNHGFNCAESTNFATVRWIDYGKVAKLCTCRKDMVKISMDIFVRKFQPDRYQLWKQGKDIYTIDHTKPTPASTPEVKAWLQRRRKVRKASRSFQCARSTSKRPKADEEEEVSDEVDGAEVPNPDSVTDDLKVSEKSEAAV
# CIT2-GFP yeast = alters CIT2-GFP fluorescence in TOR pathway yeast screen; AID 2029; GFP response vs DMSO, % at 10 µM; S. cerevisiae CIT2-GFP strain, flow cytometry, 3 h; 100 means same as DMSO wells; 0.065% of 320,000 active;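 active = GFP response relative to DMSO above a set limit, near the screen mean plus 3 SD, cut at about 150% in these data; inconclusive = Fewer than 70 cells measured for a yeast strain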;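 note: ratio of well median GFP fluorescence to mean of DMSO wells on the plate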
# AGP1 TOR yeast = modulators of TOR pathway AGP1-GFP in S. cerevisiae. AID 2066. 0.02% of 320,000 active. GFP response vs DMSO, % at 10 µM. S. cerevisiae AGP1-GFP multiplex flow cytometry, 3 h; GFP as percent of DMSO wells;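 active = GFP response relative to DMSO above a set limit, near screen average plus 3 SD, cut at about 150% in these data; inconclusive = fewer than 70 cells counted for the yeast strain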;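 note: median GFP channel fluorescence of the gated AGP1 strain per well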
# LAP4-GFP pick2 = second confirmation of modulators of TOR reporter LAP4-GFP in yeast. shares compounds with LAP4-GFP MLPCN. S. cerevisiae LAP4-GFP strain, flow cytometry GFP, 3 h. GFP response vs DMSO, % at 10 µM. 20% of 590 active. AID 2621;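 active = GFP signal as percent of the solvent control above about 150%, meaning raised reporter expression, limit read from the data; inconclusive = fewer than 70 cells counted in the well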
# MEP2 cherry2 = yeast MEP2-GFP modulation, second cherry pick. shares compounds with LAP4-GFP MLPCN. 10% of 590 active. S. cerevisiae MEP2-GFP strain, flow cytometry GFP, 3 h. GFP response vs DMSO, % at 10 µM;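 active = GFP signal above 150% of the solvent control wells, that is a rise of more than half; inconclusive = fewer than 70 yeast cells counted in the well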;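 note: median channel GFP fluorescence of all gated yeast cells per well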
# RPL19A GFP CP2 = second confirmation of modulators of TOR reporter RPL19A-GFP in yeast; shares compounds with LAP4-GFP MLPCN; S. cerevisiae RPL19A-GFP strain, flow cytometry GFP, 3 h; active compounds read low; 100% means same as DMSO wells; GFP response vs DMSO, % at 10 µM; 3% of 590 active; AID 2623;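 active = under 65% GFP response relative to DMSO; inconclusive = yeast strain with under 70 measured events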;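 note: median GFP channel fluorescence per well over the all cells gate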
# CIT2-GFP pick2 = second confirmation of modulators of TOR reporter CIT2-GFP in yeast | S. cerevisiae CIT2-GFP strain, flow cytometry GFP, 3 h; DMSO control wells read 100% | 8% of 590 active | AID 2624 | shares compounds with LAP4-GFP MLPCN | GFP response vs DMSO, % at 10 µM;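 active = GFP response vs DMSO above about 150%, limit read from the data; inconclusive = fewer than 70 events counted for a yeast strain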;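 note: median green fluorescence per well over all gated yeast cells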
# AGP1 GFP CP2 = reconfirmed modulator of AGP1-GFP TOR reporter in yeast; shares compounds with LAP4-GFP MLPCN; S. cerevisiae AGP1-GFP strain, flow cytometry GFP, 3 h; percent response vs DMSO, % at 10 µM; 590 tested, under 10 active; AID 2643;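 active = over 150 percent of DMSO response; inconclusive = yeast strain measured with under 70 events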;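 note: median GFP channel fluorescence over all cells without mother daughter split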
# Yeast autofluor = counter-screen for compound autofluorescence in yeast s288c cells; AID 2757; fluorescence change (kMESF span) at 33 µM; 610 tested, under 10 active; S. cerevisiae s288c, 520 nm autofluorescence, flow cytometry, 3 h; active compounds read high; zero means same as solvent-only cells; shares compounds with LAP4-GFP MLPCN;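 active = fluorescence span over the dose series, or activity score, above about 33, limit read from the data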
# s288c autofl DR = counter-screen for autofluorescence of TOR hits in yeast s288c. shares compounds with LAP4-GFP MLPCN. S. cerevisiae s288c parental, compound autofluorescence, flow cytometry, 3 h. fluorescence change (span) at 33 µM. 110 tested, under 10 active. AID 488829;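 active = fluorescence change span, or the activity score built from it, above 25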
# TORC1 bypass gr = compounds blocking wildtype yeast growth but not TORC1 bypass cells. AID 504456. growth rating (0-3) at 30 µM. 120 tested, under 10 active. shares compounds with LAP4-GFP MLPCN. S. cerevisiae BY4741 spot growth rating, 48-72 h; active compounds read low;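 active = growth rating at most 1 for wild type yeast while the TORC1 bypass strain still grows fully, rated 3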
# A number is an active result; 0 = inactive; ? = inconclusive; - = no result given; + = active, no number; ! = not active in a repeat; [ ] = remark or other dose. This is a sample that favours compounds with a hit; in the whole collection about 0.97% have one here.
SMILES,MEP2-GFP yeast,LAP4-GFP MLPCN,RPL19A-GFP yeast,GASC-1 inh,CIT2-GFP yeast,AGP1 TOR yeast,Yeast autofluor,others
CCCn1c(=N)c(S(=O)(=O)c2ccccc2)cc2c(=O)n3cccc(C)c3nc21,0,0,0,0,0,0,-,
COc1ccc(Cc2nc3ccc(C(=O)N(C)C(C)c4ccon4)cc3o2)cc1 (centres undefined),0,190,0,0,0,0,-,LAP4-GFP pick2=0;MEP2 cherry2=0;RPL19A GFP CP2=0;CIT2-GFP pick2=0;AGP1 GFP CP2=0
Cc1cccc(C)c1NC(=O)CN(C)C(=O)COc1cccc2c1OC(C)(C)C2,0,0,0,0,0,0,-,
CCN(C[C@H]1N[C@@](C)(C(=O)OC)[C@H]2C(=O)N(C)C(=O)[C@@H]12)S(=O)(=O)c1ccc(F)cc1,0,0,0,0,0,0,-,
Cc1cc(O)c(C(=O)/C=C/c2ccc(Cl)cc2)c(=O)o1,0,161,0,0,0,0,0,
O=C(COC(=O)c1ccc2ccccc2c1)Nc1ncc(C(F)(F)F)cc1Cl,0,0,0,0,0,0,-,
Cc1ccc(/C(N)=N/OC(=O)c2ccc(F)cc2)cc1,0,0,0,0,170,0,0,
CCOc1c(Br)cc(/C=C(\C#N)C(=O)NC2CC2)cc1OC,0,153.7[may fluoresce green],0,0,0,0,-,LAP4-GFP pick2=0;MEP2 cherry2=0;RPL19A GFP CP2=0;CIT2-GFP pick2=0;AGP1 GFP CP2=0
Cc1cc(S(=O)(=O)ON2C(=O)c3ccccc3C2=O)ccc1F,0,172.6,0,0,0,0,0,
Cc1ccc(-c2ccc(C(=O)Nc3cccc(F)c3)o2)c2ccccc12,0,170.7,0,0,0,0,-,LAP4-GFP pick2=0;MEP2 cherry2=0;RPL19A GFP CP2=0;CIT2-GFP pick2=0;AGP1 GFP CP2=0
Cc1ccc(Oc2nc3ccccn3c(=O)c2/C=C(\C#N)C(=O)NC2CCS(=O)(=O)C2)c(C)c1 (centres undefined),0,0,0,0,0,0,-,
COc1ccc2c(c1)C(=O)N(c1ccccc1OC)C(=O)C2(C)C,0,0,0,0,0,0,-,
COc1cc(/C=C2\C(=O)ON=C2c2ccccc2)cc(Br)c1O,0,157.3,0,0,0,0,0,
Cc1ccc(/C=C2/C(=O)ON=C2c2ccccc2)o1,0,257,0,0,0,0,0,s288c autofl DR=0;TORC1 bypass gr=0
O=S1OC(c2ccccc2)c2cc(Cl)ccc21 (centres undefined),0,157,0,0,0,0,-,LAP4-GFP pick2=0;MEP2 cherry2=0;RPL19A GFP CP2=0;CIT2-GFP pick2=0;AGP1 GFP CP2=0
O=C(NC1CCCCCCC1)c1ccc(F)c(S(=O)(=O)N2CCOCC2)c1,0,0,0,0,0,0,-,
CCOc1ccccc1/C=C(\C#N)C(=O)NC1CC1,0,0,0,0,0,0,-,
COc1cc2c(cc1OC)CN(C(=O)c1ccc(S(=O)(=O)N3CCCC3)cc1)CC2,0,0,0,0,0,0,-,
COc1ccc(OC)c(NC(=O)CSc2nnc3ccc(-c4ccccn4)nn23)c1,0,0,0,0,0,0,-,
CC(C)[C@@]1(c2ccc(Cl)cc2)ON(c2ccccc2C(F)(F)F)C1=O,0,0,0,0,?,0,0,LAP4-GFP pick2=0;MEP2 cherry2=0;RPL19A GFP CP2=0;CIT2-GFP pick2=0;AGP1 GFP CP2=0
O=C(Oc1ccnc2cc(Cl)ccc12)N1CCCCCC1,422,0,0,0,0,185,0,s288c autofl DR=0;TORC1 bypass gr=0
COc1ccc(NC(=O)Nc2ccc3c(c2)CC(=O)N([C@H](C)CO)C[C@@H](C)[C@H](CN(C)C(=O)Nc2ccccc2)O3)cc1,0,0,0,-,0,0,-,
CC(C)c1cc(-c2cc(C(=O)Nc3ccccc3)on2)nc(NC2CCCC2)n1,0,0,0,0,0,0,-,LAP4-GFP pick2=0;MEP2 cherry2=0;RPL19A GFP CP2=0;CIT2-GFP pick2=0;AGP1 GFP CP2=0
COc1cccc(/C=C/c2nc(C#N)c(NCC(C)C)o2)c1,0,0,0,0,0,0,-,
C=CCOc1ccc(C(=O)O)cc1Cl,0,0,0,0,0,0,-,
SMILES,MEP2-GFP yeast,LAP4-GFP MLPCN,RPL19A-GFP yeast,GASC-1 inh,CIT2-GFP yeast,AGP1 TOR yeast,Yeast autofluor,others
CNc1nc(N)c([N+](=O)[O-])c(NCc2ccccc2)n1,0,0,0,0,0,0,-,s288c autofl DR=0;TORC1 bypass gr=0
CC(=O)Nc1ccc(NC(=O)C(C)Sc2n[nH]c(=O)n2Cc2ccccc2)cc1 (centres undefined),0,0,0,0,0,0,-,
CC(C)c1nc(SCC(=O)NCC2CCCO2)c2c(=O)n(C)c(=O)n(C)c2n1 (centres undefined),0,0,0,0,0,0,-,
O=C(O)C1CC=CCC1C(=O)N1CCN(c2nc(-c3ccccc3)c3ccccc3n2)CC1 (centres undefined),0,0,0,0,?,0,-,
O=C1C(=O)N(CCN2CCOCC2)C(c2cccc(Cl)c2)/C1=C(\O)c1ccc2c(c1)OCCO2 (centres undefined),0,0,0,0,0,0,-,LAP4-GFP pick2=0;MEP2 cherry2=0;RPL19A GFP CP2=0;CIT2-GFP pick2=0;AGP1 GFP CP2=0
Cc1ccc(NC(=O)c2ccc(Cl)c(N3C(=O)C=CC3=O)c2)cc1,0,0,49.6,0,0,0,0,s288c autofl DR=0;TORC1 bypass gr=0
N#C/C(=C\c1c(N2CCCCCC2)nc2ccccn2c1=O)C(N)=O,0,0,0,0,0,0,-,
COc1ccc(-c2cc3nc4n(c(=O)c3s2)CCC4)cc1,0,0,0,0,0,0,0,LAP4-GFP pick2=0;MEP2 cherry2=0;RPL19A GFP CP2=64;CIT2-GFP pick2=0;AGP1 GFP CP2=0
CN1CCC(=O)N([C@H](COc2ccccc2)Cc2ccccc2)CC1,0,0,0,0,0,0,-,
CCOC(=O)c1c(C)oc2c1c(C(c1cccnc1)N1CCOCC1)c(O)c1ccccc12 (centres undefined),0,160,0,0,0,0,0,s288c autofl DR=0;TORC1 bypass gr=0
CS(=O)(=O)c1sc(C#N)c2c1C(=O)CC(c1ccccc1)C2 (centres undefined),0,209.1,0,0,0,0,0,
CC(=O)/C=C1/C(=O)Nc2ccccc21,0,0,0,0,0,0,-,
COc1cc(C=C2C(=O)c3ccccc3C2=O)cc(OC)c1OC,0,0,0,0,0,0,0,LAP4-GFP pick2=0;MEP2 cherry2=0;RPL19A GFP CP2=0;CIT2-GFP pick2=0;AGP1 GFP CP2=0
Cc1cnc(NC(=O)Nc2ccccc2)c(C)n1,0,0,0,0,0,0,-,
CCCNc1nc(C)cc(-c2cc(C(=O)Nc3ccccc3)on2)n1,0,0,0,0,0,0,-,LAP4-GFP pick2=0;MEP2 cherry2=0;RPL19A GFP CP2=0;CIT2-GFP pick2=0;AGP1 GFP CP2=0

# Screening results from PubChem BioAssay.
